In the supplement of paper PMC6555819:

Columns and labels:
Assay in all cases: PBM binding z-score (relative to random genomic background probes); higher = stronger binding; sequences stand for … in GC…GCGATTGACAGCGTAGAATGAAGG
[1] = test system: RARb homodimer (NR concentration 270 nM)
How it was run: (§1)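 Ligand-free nuclear receptor dimers were bound for 1 h to custom Agilent 4×180K protein-binding microarrays. Detection used antibodies against each partner (one per run). Binding z-scores rest on regression-normalized fluorescence, with random background probes as the reference.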

[2] = test system: RARg:RXRa (NR concentration 270 nM, RXRa partner concentration 90 nM)
How it was run: as §1

[3] = test system: RARg homodimer (NR concentration 270 nM)
How it was run: as §1

[4] = test system: RXRa DBDmut IVT, anti-RXR (DBD mutation: RXRa K156A/R161A, NR concentration 90 nM)
How it was run: as §1

[5] = test system: RXRa homodimer (NR concentration 180 nM)
How it was run: as §1

[6] = test system: THRa:RXRa (NR concentration 90 nM, RXRa partner concentration 90 nM)
How it was run: as §1

[7] = test system: THRa homodimer (NR concentration 90 nM)
How it was run: as §1

[8] = test system: VDR homodimer (NR concentration 270 nM)
How it was run: as §1

Row | Sequence | PBM binding z-score [1] | PBM binding z-score [2] | PBM binding z-score [3] | PBM binding z-score [4] | PBM binding z-score [5] | PBM binding z-score [6] | PBM binding z-score [7] | PBM binding z-score [8]
1 | CCTAGCAGGCCAATCTGGGTCGCTCAAGGCTTGA | 0.548 | 0.673 | -0.21 | -0.847 | 0.755 | 2.75 | -0.707 | -0.559
2 | GCTGCTAGGTCAACGGATGGTCAGCTAAAGCTCG | 3.51 | 4.98 | 5.24 | 1.17 | 2.82 | 2.51 | 0.887 | 0.0371
3 | CCTCCTGGGCCACGAAAGGTCATTGATTCAGTGA | 4.56 | 4.7 | 4.3 | 0.0691 | 4.89 | 3.84 | 0.846 | 2.04
4 | CCTCCAAGGTCAGAGAGGTCAGTGAATGCCGAGT | 5.51 | 6.2 | 6.87 | 3.18 | 5.37 | 4.36 | 2.59 | 4.62
5 | ATCTCTAGGTAACCAAGTTCAGAGAATGCCGAAC | 1.48 | 0.849 | 1.13 | 0.821 | 0.723 | 1.46 | 0.471 | 2.7
6 | ATCGAAAGATCGAGGTGAGTATAGAGAAAGGGAA | -0.0948 | 0.227 | 0.358 | -0.896 | 0.294 | 0.955 | 0.245 | -0.151
7 | ATATGTAGGTTACATCTGGGTCATTCAGGCTATG | 3.02 | 3.33 | 2.31 | 0.961 | 2.38 | 3.17 | 1.31 | 1.8
8 | AGAACGAGGGCAATGAGTTGATAGGACGGGTGGC | 1.01 | 1.22 | 1.39 | 2.23 | 0.869 | 0.954 | -0.116 | 3.01
9 | CCTACTGGTCCAAAGGTCATTGATTCCAATGCTC | 4.86 | 5.09 | 4.49 | 2.23 | 5.45 | 3.31 | 1.49 | 2.58
